# PubChem BioAssay (EPA / NIEHS)
# Activity calls are given as the source filed them. How the source made its calls: active means hit-call score of the fitted dose curve at least 0.9, where 1 is the maximum; inactive means score below 0.9.
# Columns and labels:
# [1] = read-out: TIMP metallopeptidase inhibitor 2 (TIMP2), TIMP2 (gene 7077); assay: BSK_KF3CT_TIMP2: BioMAP Diversity Plus: KF3CT Assay for TIMP metallopeptidase inhibitor 2 (TIMP2) Biomarker Activity (AID 2283071); settings: primary human keratinocytes with fibroblasts; actives raise or lower the signal
# How it was run: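 Co-culture of human primary keratinocytes and foreskin fibroblasts, measured 24 h after chemical dosing. TIMP-2 quantified by ELISA and fitted in both directions relative to DMSO. Cytotoxicity checked in parallel cultures by SRB total-protein staining.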
# [2] = read-out: Transforming growth factor beta 1 (TGFb1), TGFB1 (gene 7040); assay: BSK_KF3CT_TGFb1: BioMAP Diversity Plus: KF3CT Assay for Transforming growth factor beta 1 (TGFb1) Biomarker Activity (AID 2283072); settings: primary human keratinocytes with fibroblasts; actives raise or lower the signal
# How it was run: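 Human keratinocyte/foreskin fibroblast co-culture; TGF-b1 measured by ELISA 24 h after dosing, fitted bidirectionally versus DMSO. Cytotoxicity checked in parallel cultures by total protein (SRB staining, 560 nm).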
# [3] = read-out: C-C motif chemokine 2 (Homo sapiens) (UniProt P13500); assay: BSK_KF3CT_MCP1: BioMAP Diversity Plus: KF3CT Assay for Monocyte Chemoattractant Protein 1 (MCP1/CCL2) Biomarker Activity (AID 2283073); settings: primary human keratinocytes with fibroblasts; actives raise or lower the signal
# How it was run: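 Human keratinocyte–foreskin fibroblast co-culture; MCP-1 measured by ELISA 24 h after dosing. Bidirectional fit vs DMSO; cytotoxicity tracked by SRB total protein in parallel cultures.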
# [4] = read-out: Matrix Metallopeptidase 9 (MMP9), MMP9 (gene 4318); assay: BSK_KF3CT_MMP9: BioMAP Diversity Plus: KF3CT Assay for Matrix Metallopeptidase 9 (MMP9) Biomarker Activity (AID 2283074); settings: primary human keratinocytes with fibroblasts; actives raise or lower the signal;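 on AC50: MMP9 protein level quantified by ELISA in the co-culture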
# How it was run: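 Human keratinocyte and foreskin fibroblast co-culture exposed to chemicals for 24 h; MMP9 biomarker measured by ELISA, bidirectional fitting relative to DMSO; cytotoxicity tracked by SRB total protein staining in parallel cultures.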
# [5] = read-out: urokinase plasminogen activator (uPA), PLAU (gene 5328); assay: BSK_KF3CT_uPA: BioMAP Diversity Plus: KF3CT Assay for urokinase plasminogen activator (uPA) Biomarker Activity (AID 2283075); settings: primary human keratinocytes with fibroblasts; actives raise or lower the signal
# How it was run: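 Primary human keratinocyte/foreskin fibroblast co-culture exposed to chemical; uPA measured by ELISA at 24 h. Bidirectional fit versus DMSO, with parallel SRB total-protein staining for cytotoxicity.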
# [6] = read-out: E-selectin (Homo sapiens) (UniProt P16581); assay: BSK_LPS_Eselectin: BioMAP Diversity Plus: LPS Assay for Eselectin Biomarker Activity (AID 2283077); settings: primary human HUVEC with PBMC; actives raise or lower the signal
# How it was run: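 Human umbilical vein endothelial cells co-cultured with PBMC under LPS stimulation; cell-surface E-selectin measured by ELISA 24 h after dosing. Change in either direction versus DMSO, with SRB total-protein staining in parallel cultures for cytotoxicity.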
# [7] = read-out: Interleukin-8 (IL8), CXCL8 (gene 3576); assay: BSK_LPS_IL8: BioMAP Diversity Plus: LPS Assay for Interleukin-8 (IL8) Biomarker Activity (AID 2283078); settings: primary human HUVEC with PBMC; actives raise or lower the signal
# How it was run: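 Human umbilical vein endothelial cells co-cultured with PBMC, LPS-stimulated, exposed to compound for 24 h. IL-8 quantified by ELISA; fitted in both directions against DMSO, with SRB total-protein staining of parallel cultures for cytotoxicity.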
# [8] = BSK_LPS_SRB: Viability Assessment in the BioMAP Diversity Plus: LPS Assay (AID 2283079); settings: primary human HUVEC with PBMC;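 further: total protein by sulforhodamine B absorbance as a cytotoxicity measure; measured one day after compound addition; fitted in both directions against DMSO so loss or gain of signal counts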
# How it was run: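 Co-culture of human umbilical vein endothelial cells and PBMC, read 24 h after dosing. Total protein by 0.1% SRB staining after 10% TCA fixation, absorbance at 560 nm; bidirectional fit against DMSO.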
# [9] = read-out: Interleukin-1 alpha (IL1a), IL1A (gene 3552); assay: BSK_LPS_IL1a: BioMAP Diversity Plus: LPS Assay for Interleukin-1 alpha (IL1a) Biomarker Activity (AID 2283080); settings: primary human HUVEC with PBMC; actives raise or lower the signal
# How it was run: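 Human umbilical vein endothelial cells co-cultured with PBMC and stimulated with LPS; IL-1a measured by ELISA 24 h after dosing. Bidirectional fitting against DMSO; cytotoxicity checked by SRB staining in parallel cultures.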
# [10] = BSK_LPS_PGE2: BioMAP Diversity Plus: LPS Assay for Prostaglandin E2 (PGE2) Biomarker Activity (AID 2283082); settings: primary human HUVEC with PBMC; actives raise or lower the signal;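 on AC50: secreted prostaglandin E2 measured by ELISA in LPS-stimulated co-culture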
# How it was run: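 HUVEC plus human PBMC co-culture stimulated with LPS; secreted PGE2 quantified by ELISA 24 h after chemical dosing. Activity fitted bidirectionally against DMSO baseline; parallel SRB staining (0.1% SRB after 10% TCA fixation, 560 nm) flags overt cytotoxicity.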
# [11] = read-out: Macrophage colony-stimulating factor (MCSF), CSF1 (gene 1435); assay: BSK_LPS_MCSF: BioMAP Diversity Plus: LPS Assay for Macrophage colony-stimulating factor (MCSF) Biomarker Activity (AID 2283083); settings: primary human HUVEC with PBMC; actives raise or lower the signal
# How it was run: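 HUVEC–PBMC co-culture, M-CSF measured by ELISA 24 h after chemical dosing. Fitted in both directions relative to DMSO as negative control; overt cytotoxicity assessed by SRB total-protein staining in parallel cultures.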
# [12] = read-out: Tumor necrosis factor (Homo sapiens) (UniProt P01375); assay: BSK_LPS_TNFa: BioMAP Diversity Plus: LPS Assay for Tumour Necrosis Factor alpha (TNFa) Biomarker Activity (AID 2283085); settings: primary human HUVEC with PBMC; actives raise or lower the signal
# How it was run: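 Human umbilical vein endothelial cells co-cultured with PBMC and stimulated with LPS. TNFa was measured by ELISA 24 h after chemical dosing, fitted bidirectionally relative to DMSO.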
# [13] = read-out: Vascular cell adhesion molecule 1 (VCAM1), VCAM1 (gene 7412); assay: BSK_LPS_VCAM1: BioMAP Diversity Plus: LPS Assay for Vascular cell adhesion molecule 1 (VCAM1) Biomarker Activity (AID 2283086); settings: primary human HUVEC with PBMC; actives raise or lower the signal
# How it was run: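 Human umbilical vein endothelial cells co-cultured with PBMC and stimulated with LPS; VCAM-1 measured by ELISA 24 h after dosing. Bidirectional curve fitting against DMSO baseline; cytotoxicity tracked in parallel by SRB total-protein staining.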
# CD40, CD40 (gene 958) [14] = assay: BSK_SAg_CD40: BioMAP Diversity Plus: SAg Assay for CD40 Biomarker Activity (AID 2283088); settings: primary human HUVEC with PBMC; actives raise or lower the signal
# How it was run: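 HUVEC plus PBMC co-culture, superantigen-activated, with CD40 read by ELISA 24 h after dosing. Curves fitted in both directions against DMSO. Overt cytotoxicity checked by parallel SRB total-protein staining.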
# CD69, CD69 (gene 969) = assay: BSK_SAg_CD69: BioMAP Diversity Plus: SAg Assay for CD69 Biomarker Activity (AID 2283089); settings: primary human HUVEC with PBMC; actives raise or lower the signal;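 on AC50: cell surface CD69 protein quantified by ELISA with fluorescence detection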
# How it was run: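 HUVEC co-cultured with PBMC were dosed with chemical, and CD69 was measured by ELISA with fluorescence read-out 24 h later. Bidirectional curve fitting used DMSO as negative control and activity baseline.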
# [15] = read-out: Monocyte Chemoattractant Protein-1 (MCP1), CCL2 (gene 6347); assay: BSK_SAg_MCP1: BioMAP Diversity Plus: SAg Assay for Monocyte Chemoattractant Protein-1 (MCP1) Biomarker Activity (AID 2283090); settings: primary human HUVEC with PBMC; actives raise or lower the signal
# How it was run: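 MCP-1 levels in the endothelial–PBMC SAg co-culture were quantified by ELISA at 24 h post-dosing; both increases and decreases versus DMSO scored. Cytotoxicity monitored by SRB total protein in parallel cultures.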
# CD40, CD40 (gene 958) [16] = assay: BSK_LPS_CD40: BioMAP Diversity Plus: LPS Assay for CD40 Biomarker Activity (AID 2283076); settings: primary human HUVEC with PBMC; actives raise or lower the signal
# How it was run: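 HUVEC plus PBMC co-culture stimulated with LPS; CD40 quantified by ELISA 24 h after compound dosing. Fitting was bidirectional relative to DMSO. SRB staining of parallel cultures flagged overt cytotoxicity.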
# [17] = read-out: Monocyte Chemoattractant Protein-1 (MCP1), CCL2 (gene 6347); assay: BSK_LPS_MCP1: BioMAP Diversity Plus: LPS Assay for Monocyte Chemoattractant Protein-1 (MCP1) Biomarker Activity (AID 2283081); settings: primary human HUVEC with PBMC; actives raise or lower the signal;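 on AC50: secreted MCP-1 protein quantified by ELISA in culture supernatant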
# How it was run: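 Human umbilical vein endothelial cells co-cultured with PBMC, LPS-stimulated; secreted MCP-1 measured by ELISA 24 h after compound addition. Bidirectional curve fitting against DMSO baseline; SRB total-protein staining in parallel cultures for cytotoxicity.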
# CD38, CD38 (gene 952) = assay: BSK_SAg_CD38: BioMAP Diversity Plus: SAg Assay for CD38 Biomarker Activity (AID 2283087); settings: primary human HUVEC with PBMC; actives raise or lower the signal
# How it was run: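 Human HUVEC plus PBMC co-culture stimulated with superantigen; CD38 measured by ELISA 24 h after chemical dosing. Fluorescence read-out, bidirectional fit against DMSO; cytotoxicity tracked in parallel by SRB and Alamar Blue.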
# Sequence of E-selectin (Homo sapiens) (P16581 whole entry, looked up): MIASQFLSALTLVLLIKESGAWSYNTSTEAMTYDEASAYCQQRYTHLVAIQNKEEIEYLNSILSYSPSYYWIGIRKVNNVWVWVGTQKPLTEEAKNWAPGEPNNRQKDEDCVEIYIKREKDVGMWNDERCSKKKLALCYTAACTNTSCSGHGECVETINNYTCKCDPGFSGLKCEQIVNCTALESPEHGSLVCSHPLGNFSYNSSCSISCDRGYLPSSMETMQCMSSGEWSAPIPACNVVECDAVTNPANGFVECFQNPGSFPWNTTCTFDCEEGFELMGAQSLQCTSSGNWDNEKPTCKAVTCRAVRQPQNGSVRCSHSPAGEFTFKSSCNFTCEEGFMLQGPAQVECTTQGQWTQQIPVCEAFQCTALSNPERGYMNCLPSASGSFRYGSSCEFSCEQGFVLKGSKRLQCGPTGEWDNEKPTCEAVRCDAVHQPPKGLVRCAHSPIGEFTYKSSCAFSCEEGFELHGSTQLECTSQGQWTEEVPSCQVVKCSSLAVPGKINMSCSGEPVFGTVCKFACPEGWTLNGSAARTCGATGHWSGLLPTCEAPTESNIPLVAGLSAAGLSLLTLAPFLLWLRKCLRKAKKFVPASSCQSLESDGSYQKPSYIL
# Sequence of Tumor necrosis factor (Homo sapiens) (P01375 whole entry, looked up): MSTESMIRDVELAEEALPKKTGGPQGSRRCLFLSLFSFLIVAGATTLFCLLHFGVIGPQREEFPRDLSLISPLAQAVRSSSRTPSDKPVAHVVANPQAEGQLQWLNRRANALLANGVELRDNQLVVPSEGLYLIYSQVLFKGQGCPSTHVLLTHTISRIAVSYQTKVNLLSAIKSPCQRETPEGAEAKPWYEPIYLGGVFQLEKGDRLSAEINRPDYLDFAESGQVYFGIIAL
smiles,measurement,setting,value
CC1(C)NC(=O)N(c2ccc([N+](=O)[O-])c(C(F)(F)F)c2)C1=O,outcome,[1],inactive
same,outcome,[2],inactive
same,outcome,[3],inactive
same,outcome,[4],inactive
same,outcome,[5],inactive
same,outcome,[6],inactive
same,outcome,[7],inactive
same,outcome,[8],inactive
same,outcome,[9],inactive
same,outcome,[10],inactive
same,outcome,[11],inactive
same,outcome,[12],inactive
same,outcome,[13],inactive
same,outcome,"CD40, CD40 (gene 958) [14]",inactive
same,outcome,"CD69, CD69 (gene 969)",inactive
same,outcome,[15],inactive
CCCCCCCC[Si](OCC)(OCC)OCC,outcome,[1],inactive
same,outcome,[2],inactive
same,outcome,[3],inactive
same,AC50,[4],27.6 µM (active)
same,outcome,[5],inactive
same,outcome,"CD40, CD40 (gene 958) [16]",inactive
same,outcome,[6],inactive
same,outcome,[7],inactive
same,outcome,[8],inactive
same,outcome,[9],inactive
same,outcome,[10],inactive
same,outcome,[11],inactive
same,outcome,[12],inactive
same,AC50,[13],30.1 µM (active)
same,outcome,"CD40, CD40 (gene 958) [14]",inactive
same,AC50,"CD69, CD69 (gene 969)",25.4 µM (active)
same,outcome,[15],inactive
O=C(O)c1ccccc1C(=O)OCc1ccccc1,outcome,[1],inactive
same,outcome,[2],inactive
same,outcome,[3],inactive
same,outcome,[4],inactive
same,outcome,"CD40, CD40 (gene 958) [16]",inactive
same,outcome,[6],inactive
same,outcome,[7],inactive
same,outcome,[8],inactive
same,outcome,[9],inactive
same,outcome,[17],inactive
same,outcome,[10],inactive
same,outcome,[11],inactive
same,outcome,[12],inactive
same,outcome,[13],inactive
same,outcome,"CD40, CD40 (gene 958) [14]",inactive
same,outcome,"CD69, CD69 (gene 969)",inactive
same,outcome,[15],inactive
CCCCCc1ccc(N)cc1,AC50,[1],20.8 µM (active)
same,outcome,[2],inactive
same,outcome,[3],inactive
same,AC50,[4],13.7 µM (active)
same,outcome,"CD40, CD40 (gene 958) [16]",inactive
same,outcome,[6],inactive
same,outcome,[7],inactive
same,outcome,[8],inactive
same,outcome,[9],inactive
same,AC50,[10],12 µM (active)
same,outcome,[12],inactive
same,AC50,[13],20 µM (active)
same,outcome,"CD38, CD38 (gene 952)",inactive
same,outcome,"CD40, CD40 (gene 958) [14]",inactive
same,outcome,"CD69, CD69 (gene 969)",inactive
same,outcome,[15],inactive
CCOC(=O)O[C@H](C)OC(=O)c1ccc2c(c1)cc(C(=O)NC1CCN(C(C)C)CC1)n2Cc1cc(-c2ccc(Cl)s2)on1,AC50,[1],7.43 µM (active)
same,AC50,[2],6.7 µM (active)
same,AC50,[3],5.86 µM (active)
same,AC50,[4],8.39 µM (active)
same,AC50,"CD40, CD40 (gene 958) [16]",6.74 µM (active)
same,AC50,[6],10.4 µM (active)
same,AC50,[7],6.76 µM (active)
same,AC50,[8],5.61 µM (active)
same,AC50,[9],6.55 µM (active)
same,AC50,[17],8.72 µM (active)
same,AC50,[10],7.65 µM (active)
same,AC50,[12],10.1 µM (active)
same,AC50,[13],6.25 µM (active)
same,AC50,"CD38, CD38 (gene 952)",7.17 µM (active)
same,AC50,"CD40, CD40 (gene 958) [14]",6.99 µM (active)
same,AC50,"CD69, CD69 (gene 969)",6.44 µM (active)
same,AC50,[15],7.11 µM (active)
Cc1ccc(C(C)C)cc1,outcome,[1],inactive
same,outcome,[2],inactive
same,outcome,[3],inactive
same,outcome,[4],inactive
same,outcome,[5],inactive
same,outcome,"CD40, CD40 (gene 958) [16]",inactive
same,outcome,[6],inactive
same,outcome,[7],inactive
same,outcome,[8],inactive
same,outcome,[9],inactive
same,outcome,[17],inactive
same,outcome,[10],inactive
same,outcome,[11],inactive
same,outcome,[12],inactive
same,outcome,[13],inactive
same,outcome,"CD40, CD40 (gene 958) [14]",inactive
same,outcome,"CD69, CD69 (gene 969)",inactive
same,outcome,[15],inactive
